Reference: the supplement of paper PMC12632987
In all, about 4,500 sequences were measured (“median log2 fold change of GCK-ALFA target abundance (FLAG IP / Myc IP barcode read proportion)”: median about 0.078, lowest 2% from about -0.6 on). The sample as a whole holds a higher share of the lowest values than the screen did.

B1: GBRAP_26_5425 (protein)
chain: LDEAVERAIERISAAAAELLDPETAAAVRAVVTDELLEAEEEIEEEDLSEEEVEELLEEVLEEIEEDLEELGVPAEKRARLVAVAEEELEEVLEEWKEER
B2: GBRAP_78_6625 (protein)
chain: EIKKLLEKALKKVEEAAKLATKIPSEEGIEILDHLIDAFEYIEEAIEEGGDLEKLEKALKHLEEALKEIEKLNNPELEELKKLVKEAIKLLKKAIELKKK
B3: GBRAP_39_5692 (protein)
chain: EEEEEDEDVVSYLQALAAGRLYETGKSLEEAYKEAKKILEEEAKRHPELKELLEELIKLADEKGEEAKEVLIGIAVLIEEGTPLEEIKEHIEKAINYFKK
B4: GBRAP_11_2756 (protein)
chain: KKEKLKEMAELAEKAAELVKKLLEEGVDNEELQEELEKVLKELKKLVKEYGDEADKKLVEIAEELWKKAKEDEENKEQYYKELLATLRVLSGDFLLEYEE
B5: GBRAP_160_4385 (protein)
chain: AAALAALAKEIEALRKEFEEEAKDLNTEETRTLAIGVLAEVAALAWENEAISEETKDKIFAIIDEAIEELKANKDAPPEEIVAITTEAFDKIIALVKAEA
B6: GBRAP_160_4108 (protein)
chain: SAGAEAILADFREVFAEVLELWDEVSPEELVAYYEVETGSVIMDAMENYGLSDETADRLLDIRDEAAARLLAHGNVSREEVERILAEALARIEAAVAAAA
B7: GBRAP_9_7157 (protein)
chain: MEELIEKVEEVIEDMLEEIKEVVPEEVKPAVEKRREEVKKRLEELGEDENATEEEIIEEAERLVRETLEEMKKLVDPETAKIVEAIALTAELEIEEIGEE
B8: GBRAP_184_5064 (protein)
chain: KIYEETIEVTNLEEAKEKMKELKEKIKNFKGDLIVHLKLPEFNKEIVKAILDELAEIKKAGYAKNITLGIDADTTEEEVDFLISTADEKGINVVVALREE
B9: GBRAP_160_4175 (protein)
chain: SEKLEEAEKKIKEIFEEAYKMMEGESAEERAAIVAVAFGEIILYLEEKGLLTDETEAKIDEIEDEAVEYILENPDLTEEELRELLEESAEKIIKALKENS
B10: GBRAP_160_4178 (protein)
chain: SEKIEEAEEEIEEIFEEAYEMMKGQTAEERAAIVDVAFGEIILYLEEKGLLTDETEAKIDEIRDETVSYILANPDLTDEELRELLEEAAEEIIEALRENS
B11: GBRAP_52_6269 (protein)
chain: MKELAEKLAKEFIETSLNGTEEEVKEFAKKLVETESQELIELMLEIVVEMAKSLNAEELEKLLDAFLILEDELEEAGKDTLPAEDAAAELAKLYMEKLKE
B12: GBRAP_52_5996 (protein)
chain: AEARIRALAEELVAAVLAGDEERVRAILRRIAAELSDEEIVETVRLATRLLARDPRATLEDLARFIDIVEEVLEEEGKSDRLIADVLGAIAEAIAEVEAE
B13: GBRAP_52_5997 (protein)
chain: REERIEALARELVEATLAGDDERVRALLRRIAAELSDEEIVETVRLATRLLERDPRATLEDLANFIDLVEDVLEEEGKSDELIARVLGAIAEAIYEAELE
B14: GBRAP_39_5719 (protein)
chain: EEEEEAENIFSYYEAVGAKKMYERGISLDELFAELYARARELAADDPELAAALDELRALAEAAGDEAKLAAAGLMSRLVEGEPREEILADAEKLIAYLKS
B15: GBRAP_128_3452 (protein)
chain: STEEKVKKAEELMNKIIESSDEEVPALAAELVDLIGESDDESAKAIAEVIIKKIPELSEEKLEILADVFVARRPELTPEKQEVLNEIAVAIGEEILEKEE
B16: GBRAP_125_2964 (protein)
chain: SEEEDLEALATLAKALGFDEDDVEEAVRLARKFGFKNTLIALFLAEGYDEVADLVEKLTEEEAKEVLKRLAEEIKKNPELTPEEVVKLAKELFEEVIAKK
B17: GBRAP_160_4000 (protein)
chain: MEEIEELKEEIEEIIDETIAAMEGLTPEERLTLVRGMVGEIIQLVEDSPAVSDEAEDEIAELGDELVEEVEANRDAPLEVWRELLERFLEEIKKILDKEE
B18: GBRAP_11_2888 (protein)
chain: KKEKLKELAELARKIAELIEKLLEEGTDNEELLKEIEKLLKELEKLTKEYADKGSQKLTEIAKELFKKALEDPENRKEYLEELLAAVRVLEGDYLLEYEE
B19: GBRAP_128_3538 (protein)
chain: SLEEVKKRAREVMEKIKNSSVEEAYEITKEFLEELKSLSLEEVEAAIEVLEELLPELSAEKLEAIADAMREMRPTLSPEKQRLVADLQVEALNEAEEKEE
B20: GBRAP_35_5578 (protein)
chain: EDKEMLLETVRDLAEATIEAIKEGDLDLAIALLEALLRTAELAVEELANDAEALEEIAALLERVIAAIKEHLADDPRVQALLARLEALLARTKALLAAVK
B21: GBRAP_184_5199 (protein)
chain: KVLEIEVTVSNLEEAKKKMEEILAKAKEEKADLLLILDLKTSTKEIIETIMNALGKIKKEGYAPNVLVELEGDLSDENIDLAFKLADEAGVSLVIALPEE
B22: GBRAP_11_2855 (protein)
chain: KKEKLKEIAELAKKAIELLKELLKKGVDDKELQKKIKELLEKLLELVKKYLDEASVKLAKEALESFKKSLEDPENKEKYINESLAFLEVLLGDVLLEIDE
B23: GBRAP_139_3755 (protein)
chain: SKTEEAIKEIVELVKDPNATLEEIEEKVKEIAKELDEESIKKVLKAAAEAAKSLSVERIEELEERFIKILKEEGRSEDVIDFLEGEFNEAAALSAYREEL
B24: GBRAP_196_5419 (protein)
chain: SLVQEARKINEEAEKRLKATDKEVTVVVSTGDLERHREAVEKAIDYAKEHPDELVLLVFMDDLETALEAARYAKELAEKEGVDLVVEVASRELEEHPDEE
B25: GBRAP_14_3875 (protein)
chain: MEEIKKIIDDMVAEIVAFVKEVSPEIAPEVEKRLNEIREKTLARIEETGDPLAAFDAMEEEMIAAMEEITADLPEEDRTAILAELRVRLAEARYRIDEVL
B26: GBRAP_150_3934 (protein)
chain: DLEELLLLAESVADLLDLALNEGIDRLKALKRAQELLKDLIKEADEELKEIAKKAQELIKKAIKLEEEGGEEKEIKKLLKKAQELAKELAKELEKKIEEE
B27: GBRAP_11_2819 (protein)
chain: MDEVVKELIEVLKKLAEAADKYLKEDVGDEELLKKIEELAKKALELAKKLNDPAVIREAQAILDTVEEAKKDPANREQYVANARAGARTLLANLEEEAEE
B28: GBRAP_35_5522 (protein)
chain: DSDTLTVEMLVATIEDLTLAVPDMDVETAVQIATQLIKAAEELAKDIKNNVEGLKKLRDALAKLRDALEKHYGDDPLAQQVIAQIDKLIAEIDKMIKEAK
B29: GBRAP_95_7082 (protein)
chain: EEDLETLEDLAQTAIDLYEAGFEEQAARAAKAAAEELEELGYKVADKELLTKLLTYAADLAPKYFDEEEIERWLKIAEATGAPQSIIDALRAALAAKKAA

These binders were tested against GABARAP, O95166 (assay: median log2 fold change of GCK-ALFA target abundance (FLAG IP / Myc IP barcode read proportion) (log2 ratio); each designed protein is fused to an ALFA-tag nanobody in HEK293 cells to bring the named protein to FLAG-tagged glucokinase (GCK); Myc marks an untargeted standard; higher = target protein stabilised (more abundant)). Conditions: target protein: 3xFLAG-MCP-GCK-ALFA reporter; HEK293 landing pad (RPLP).
Summary of the method: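 HEK293 landing-pad cells received a recombined binder library fused to the ALFA nanobody and were induced with 2 μg mL^−1 doxycycline, then transfected with a plasmid encoding a FLAG-tagged target and a Myc-tagged standard. Lysates were collected after 48 h for anti-FLAG and anti-Myc immunoprecipitation, and the circular RNA barcodes were reverse transcribed, amplified and sequenced. Target abundance for each binder is the median log2 ratio of FLAG to Myc barcode read proportions. Barcodes had to reach a proportion of at least 10^−7 in both replicates, each binder needed at least 3 barcodes per replicate, a pseudocount of 10^−6 was applied, and the two replicates were pooled.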

Sequence of GABARAP, O95166 (O95166 whole entry, the tested form may be a part): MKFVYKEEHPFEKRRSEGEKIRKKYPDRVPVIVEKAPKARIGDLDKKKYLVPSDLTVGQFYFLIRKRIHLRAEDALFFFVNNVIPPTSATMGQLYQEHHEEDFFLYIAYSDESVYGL

Row | Binder | median log2 fold change
1 | B1 | -0.608
2 | B2 | 0.283
3 | B3 | 0.284
4 | B4 | 0.0874
5 | B5 | -0.171
6 | B6 | -0.764
7 | B7 | -0.11
8 | B8 | 0.127
9 | B9 | -0.178
10 | B10 | -0.598
11 | B11 | 0.267
12 | B12 | -0.179
13 | B13 | -0.74
14 | B14 | 0.194
15 | B15 | 0.274
16 | B16 | -0.94
17 | B17 | -0.0825
18 | B18 | -0.0328
19 | B19 | 0.273
20 | B20 | -0.85
21 | B21 | -0.0295
22 | B22 | 0.193
23 | B23 | 0.234
24 | B24 | 0.0489
25 | B25 | 0.256
26 | B26 | 0.0862
27 | B27 | 0.324
28 | B28 | -0.0356
29 | B29 | 0.268
